Unmarked numbers belong to inactive results. How the calls were made is not given here.
These compounds were tested against Pantothenate synthetase (Mycobacterium tuberculosis (strain ATCC 25618 / H37Rv)) (UniProt P9WIL5) (assay: Coupled enzyme confirmation of inhibitors against recombinant Mtb PanC (AID 375;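 further: 0% = full reaction with vehicle and 100% = no enzyme background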)). Settings: coupled enzyme assay; at 10 µM, active compounds read high.
Pantothenate synthetase (Mycobacterium tuberculosis (strain ATCC 25618 / H37Rv)), sequence (P9WIL5 whole entry, looked up): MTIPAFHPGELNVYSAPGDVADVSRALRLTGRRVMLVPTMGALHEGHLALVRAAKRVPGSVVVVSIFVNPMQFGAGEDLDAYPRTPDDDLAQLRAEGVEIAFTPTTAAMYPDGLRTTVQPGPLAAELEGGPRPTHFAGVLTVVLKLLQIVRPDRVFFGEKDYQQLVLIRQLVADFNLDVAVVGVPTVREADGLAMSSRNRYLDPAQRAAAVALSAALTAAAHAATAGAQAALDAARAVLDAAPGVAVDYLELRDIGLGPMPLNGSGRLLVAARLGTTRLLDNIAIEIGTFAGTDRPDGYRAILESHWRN

| SMILES | inhibition |
| --- | --- |
| O=C(Cn1c(SCC(=O)N2CCCc3ccccc32)nc2ccccc21)N1CCCC1 | 0% |
| O=C(CN1CCN(c2nc(-c3ccc(F)cc3)cs2)CC1)NCc1ccc2c(c1)OCO2 | 5% |
| CCN1CCN(CCCNC(=O)c2cn(CCOC)c(=O)c3c2c2ccccc2n3C)CC1 | 0% |
| O=C(NC1CCCc2ccccc21)C1CCN(c2nnc(-n3cccc3)s2)CC1 (stereo unspecified) | 0% |
| Cc1ccc(C)c(N2CCN(C(=O)C3CCN(S(=O)(=O)c4c(C)noc4C)CC3)CC2)c1 | 4% |
| CCN(CC)C(=O)CSC1=C(C#N)C(c2ccco2)C(C(=O)OCCOC)=C(C)N1 (stereo unspecified) | 0% |
| COc1ccc(C(CNC(=O)CN2C(=O)NC3(CC(C)CC(C)(C)C3)C2=O)N2CCOCC2)cc1 (stereo unspecified) | 4% |
| O=C(CN1C(=O)CCS(=O)(=O)c2ccccc21)NCc1ccc(F)cc1 | 3% |
| Nc1nc(SCc2ccc(Cl)cc2Cl)n[nH]1 | 5% |
| CSc1nc(=NC(C)=O)ss1 | 0% |
| Cc1ccccc1-c1nc(CS(=O)(=O)CC(=O)N(C)C2CCCCC2)c(C)o1 | 0% |
| CCn1c(CSc2nnc(-c3cccnc3)n2-c2ccccc2C)nc2cc(C(=O)O)ccc21 | 0% |
| Cn1c(=O)c(=O)n(C)c2cc(S(=O)(=O)Nc3ccc4c(c3)OCCO4)ccc21 | 6% |
| FC(F)Oc1cccc2cccnc12 | 6% |
| CCOc1ccc(N(CC(=O)NCc2ccco2)S(=O)(=O)c2ccc(OC)c(OC)c2)cc1 | 0% |
| COc1cccc(N2CCN(CC(=O)c3c[nH]c4ccc(OC)cc34)CC2C)c1 (stereo unspecified) | 2% |

— PubChem BioAssay
